Of roughly 8,800 targets only a part is listed; those with a hit were picked by preference. About 0.5% of all pairs of compound and target were hits.
Compound: O=C1NC(=O)C(c2cnc3ccccn23)=C1c1cn2c3c(cc(F)cc13)CN(C(=O)N1CCCCC1)CC2
Assay: log2 fold change, soluble protein after heating vs DMSO (PISA); higher = thermal stabilisation; K562 lysate, 10 uM; active = over 0.2 and 3.5 SD of the protein, either way, in both replicates (recomputed)
Outline: (§1)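 K562 pellets were dounce-homogenised in PBS pH 7.4 with 1 mM MgCl2, and the crude extract at 1 mg/mL protein was treated with 10 μM compound for 30 min. Aliquots were heated for 3 min across 48°C-58°C, pooled, and brought to 0.5% NP-40 at 4°C; soluble protein was the supernatant after 21,000xg for 90 min. Soluble protein was quantified by TMTpro 16plex LC-MS/MS with channel sums equalised, and reported as log2 fold change in thermal stability against DMSO controls, with values from duplicates.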

UniProt P30622, sequence (P30622 whole entry, looked up): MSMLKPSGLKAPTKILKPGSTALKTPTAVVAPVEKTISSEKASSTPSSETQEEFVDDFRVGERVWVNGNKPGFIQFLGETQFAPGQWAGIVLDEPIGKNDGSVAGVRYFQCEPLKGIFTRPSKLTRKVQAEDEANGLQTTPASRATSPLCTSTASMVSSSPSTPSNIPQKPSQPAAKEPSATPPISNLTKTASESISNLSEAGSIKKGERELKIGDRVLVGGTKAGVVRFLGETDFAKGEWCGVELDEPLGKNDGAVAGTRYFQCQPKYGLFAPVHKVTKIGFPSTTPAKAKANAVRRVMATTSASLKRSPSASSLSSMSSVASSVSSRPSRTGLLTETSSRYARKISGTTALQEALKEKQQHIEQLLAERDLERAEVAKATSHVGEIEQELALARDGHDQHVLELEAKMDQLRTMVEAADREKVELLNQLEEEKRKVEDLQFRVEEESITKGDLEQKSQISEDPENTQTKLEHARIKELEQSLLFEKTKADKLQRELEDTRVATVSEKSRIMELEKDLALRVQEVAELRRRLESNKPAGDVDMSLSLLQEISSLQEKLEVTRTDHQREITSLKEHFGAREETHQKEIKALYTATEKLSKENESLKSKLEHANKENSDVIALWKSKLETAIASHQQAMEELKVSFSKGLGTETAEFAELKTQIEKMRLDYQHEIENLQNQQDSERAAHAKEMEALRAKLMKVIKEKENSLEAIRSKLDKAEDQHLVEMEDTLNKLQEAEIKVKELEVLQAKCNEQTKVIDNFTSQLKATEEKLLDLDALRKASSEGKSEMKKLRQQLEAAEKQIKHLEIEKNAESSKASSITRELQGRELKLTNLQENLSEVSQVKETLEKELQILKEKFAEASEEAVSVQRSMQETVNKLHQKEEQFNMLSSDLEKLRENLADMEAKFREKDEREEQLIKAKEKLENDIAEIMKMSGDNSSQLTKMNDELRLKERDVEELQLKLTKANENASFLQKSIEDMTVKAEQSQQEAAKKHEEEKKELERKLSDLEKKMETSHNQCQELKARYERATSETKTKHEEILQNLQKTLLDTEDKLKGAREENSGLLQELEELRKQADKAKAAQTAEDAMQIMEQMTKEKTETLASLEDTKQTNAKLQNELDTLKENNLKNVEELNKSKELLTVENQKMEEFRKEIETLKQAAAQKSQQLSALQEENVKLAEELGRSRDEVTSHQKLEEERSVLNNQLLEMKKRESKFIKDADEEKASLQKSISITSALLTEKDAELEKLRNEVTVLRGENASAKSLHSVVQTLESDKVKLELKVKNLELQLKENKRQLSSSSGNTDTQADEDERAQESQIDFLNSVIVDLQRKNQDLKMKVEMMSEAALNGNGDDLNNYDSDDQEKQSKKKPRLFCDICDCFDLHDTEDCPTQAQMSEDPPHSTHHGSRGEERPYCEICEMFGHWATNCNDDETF
UniProt P50570, sequence (P50570 whole entry, looked up): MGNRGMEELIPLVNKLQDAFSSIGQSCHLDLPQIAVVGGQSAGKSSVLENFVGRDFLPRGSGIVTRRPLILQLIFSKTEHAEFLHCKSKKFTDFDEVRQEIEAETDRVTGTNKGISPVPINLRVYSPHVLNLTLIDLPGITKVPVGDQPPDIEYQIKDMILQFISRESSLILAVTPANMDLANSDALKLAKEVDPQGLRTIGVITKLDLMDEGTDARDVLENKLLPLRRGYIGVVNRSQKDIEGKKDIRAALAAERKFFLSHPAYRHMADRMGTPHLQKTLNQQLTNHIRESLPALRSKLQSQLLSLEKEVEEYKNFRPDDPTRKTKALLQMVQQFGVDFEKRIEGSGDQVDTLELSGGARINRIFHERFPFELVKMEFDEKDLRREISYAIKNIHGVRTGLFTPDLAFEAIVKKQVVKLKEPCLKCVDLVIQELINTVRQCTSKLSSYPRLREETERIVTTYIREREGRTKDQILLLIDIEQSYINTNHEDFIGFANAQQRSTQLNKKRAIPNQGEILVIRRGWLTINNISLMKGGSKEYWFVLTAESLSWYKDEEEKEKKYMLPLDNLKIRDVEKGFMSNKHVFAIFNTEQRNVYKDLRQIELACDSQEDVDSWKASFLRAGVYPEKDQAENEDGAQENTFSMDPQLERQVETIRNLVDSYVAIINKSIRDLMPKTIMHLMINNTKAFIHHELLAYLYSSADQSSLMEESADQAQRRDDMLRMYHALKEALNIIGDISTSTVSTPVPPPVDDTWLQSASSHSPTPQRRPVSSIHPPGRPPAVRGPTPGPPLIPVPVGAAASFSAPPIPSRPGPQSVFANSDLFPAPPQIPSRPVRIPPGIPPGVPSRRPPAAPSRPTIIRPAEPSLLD
UniProt Q6PJW8, sequence (Q6PJW8 whole entry, looked up): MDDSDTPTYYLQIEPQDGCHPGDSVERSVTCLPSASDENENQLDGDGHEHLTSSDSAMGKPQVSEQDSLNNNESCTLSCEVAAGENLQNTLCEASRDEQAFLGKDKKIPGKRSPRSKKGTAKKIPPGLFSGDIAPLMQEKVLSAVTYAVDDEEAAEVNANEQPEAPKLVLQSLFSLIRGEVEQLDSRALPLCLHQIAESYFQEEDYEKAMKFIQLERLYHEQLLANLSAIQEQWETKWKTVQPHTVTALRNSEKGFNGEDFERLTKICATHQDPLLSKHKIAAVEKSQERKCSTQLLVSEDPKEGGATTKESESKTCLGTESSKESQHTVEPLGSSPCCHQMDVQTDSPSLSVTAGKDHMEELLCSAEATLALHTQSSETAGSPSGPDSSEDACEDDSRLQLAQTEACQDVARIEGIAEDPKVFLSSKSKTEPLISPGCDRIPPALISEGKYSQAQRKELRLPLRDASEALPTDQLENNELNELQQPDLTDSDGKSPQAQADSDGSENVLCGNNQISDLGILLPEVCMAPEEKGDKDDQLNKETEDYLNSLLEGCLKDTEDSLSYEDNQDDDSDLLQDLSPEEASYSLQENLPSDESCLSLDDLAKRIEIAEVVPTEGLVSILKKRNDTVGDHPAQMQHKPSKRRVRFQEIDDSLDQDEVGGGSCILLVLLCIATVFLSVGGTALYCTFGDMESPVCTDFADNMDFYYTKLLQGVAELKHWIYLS
UniProt Q9BW66, sequence (Q9BW66 whole entry, looked up): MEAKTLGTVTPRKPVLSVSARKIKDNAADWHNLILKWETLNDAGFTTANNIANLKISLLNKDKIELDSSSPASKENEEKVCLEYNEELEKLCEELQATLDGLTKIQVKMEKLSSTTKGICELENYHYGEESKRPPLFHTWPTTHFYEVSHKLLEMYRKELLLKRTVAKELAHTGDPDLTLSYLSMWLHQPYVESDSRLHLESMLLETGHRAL
UniProt O75122, sequence (O75122 whole entry, looked up): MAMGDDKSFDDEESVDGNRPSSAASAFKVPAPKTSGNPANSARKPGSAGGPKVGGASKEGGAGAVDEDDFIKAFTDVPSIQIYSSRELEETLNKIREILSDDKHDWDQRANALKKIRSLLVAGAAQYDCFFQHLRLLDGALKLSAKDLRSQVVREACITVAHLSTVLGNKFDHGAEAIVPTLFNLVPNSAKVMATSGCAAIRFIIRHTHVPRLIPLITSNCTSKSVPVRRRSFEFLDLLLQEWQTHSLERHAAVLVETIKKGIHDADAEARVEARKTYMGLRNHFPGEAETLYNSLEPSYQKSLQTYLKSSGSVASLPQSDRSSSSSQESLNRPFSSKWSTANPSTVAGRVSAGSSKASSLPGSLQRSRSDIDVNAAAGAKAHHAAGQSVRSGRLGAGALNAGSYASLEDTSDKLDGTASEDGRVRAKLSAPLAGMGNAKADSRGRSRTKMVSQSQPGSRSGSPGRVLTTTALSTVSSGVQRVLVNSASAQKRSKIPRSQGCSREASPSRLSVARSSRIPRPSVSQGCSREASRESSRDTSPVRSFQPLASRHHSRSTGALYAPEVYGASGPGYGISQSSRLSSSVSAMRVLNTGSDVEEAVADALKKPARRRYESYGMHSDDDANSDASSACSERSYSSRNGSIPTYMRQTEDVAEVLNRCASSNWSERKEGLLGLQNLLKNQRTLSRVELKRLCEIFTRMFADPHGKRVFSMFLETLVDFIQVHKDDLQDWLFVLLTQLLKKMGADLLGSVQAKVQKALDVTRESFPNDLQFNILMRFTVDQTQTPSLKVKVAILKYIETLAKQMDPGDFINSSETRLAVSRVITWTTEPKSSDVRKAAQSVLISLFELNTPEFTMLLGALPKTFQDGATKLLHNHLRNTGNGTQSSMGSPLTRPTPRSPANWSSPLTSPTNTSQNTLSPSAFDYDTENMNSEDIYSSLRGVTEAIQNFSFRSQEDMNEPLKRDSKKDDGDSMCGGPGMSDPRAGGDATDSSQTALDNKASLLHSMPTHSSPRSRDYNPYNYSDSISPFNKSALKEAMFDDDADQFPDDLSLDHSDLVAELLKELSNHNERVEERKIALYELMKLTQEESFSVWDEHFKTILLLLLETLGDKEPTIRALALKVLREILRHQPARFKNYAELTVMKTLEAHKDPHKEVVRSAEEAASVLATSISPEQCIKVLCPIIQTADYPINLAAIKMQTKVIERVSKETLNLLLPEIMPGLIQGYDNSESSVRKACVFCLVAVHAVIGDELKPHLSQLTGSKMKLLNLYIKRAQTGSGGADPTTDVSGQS
UniProt P67870, sequence (P67870 whole entry, looked up): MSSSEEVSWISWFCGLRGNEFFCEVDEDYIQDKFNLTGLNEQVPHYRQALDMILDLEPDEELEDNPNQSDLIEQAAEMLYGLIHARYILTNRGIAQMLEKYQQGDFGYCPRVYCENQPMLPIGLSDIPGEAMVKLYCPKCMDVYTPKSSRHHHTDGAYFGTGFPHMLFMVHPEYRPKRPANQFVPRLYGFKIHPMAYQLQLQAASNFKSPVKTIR
UniProt Q16527, sequence (Q16527 whole entry, looked up): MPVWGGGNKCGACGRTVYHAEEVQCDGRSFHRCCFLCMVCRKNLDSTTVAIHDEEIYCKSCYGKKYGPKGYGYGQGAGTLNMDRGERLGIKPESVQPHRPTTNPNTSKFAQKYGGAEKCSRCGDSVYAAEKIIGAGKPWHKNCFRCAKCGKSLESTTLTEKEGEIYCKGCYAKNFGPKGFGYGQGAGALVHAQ

log2 fold change, inactive:
CNST (UniProt Q6PJW8) -0.067
DNM2 isoform 4 (UniProt P50570) -0.014
CSRP2 (UniProt Q16527) 0.016
COTL1 (UniProt Q14019) -0.021
CLASP2 (UniProt O75122) 0.194
CYP2S1 isoform 2 (UniProt Q96SQ9) -0.025
CSNK1D (UniProt P48730) -0.002
DMAC2L (UniProt Q99766) -0.038
DDX20 (UniProt Q9UHI6) 0.022
COL6A3 (UniProt P12111) -0.093
CLIP1 isoform 2 (UniProt P30622) 0.002
CINP isoform 3 (UniProt Q9BW66) 0.043
CSDE1 isoform 3 (UniProt O75534) -0.1
DONSON (UniProt Q9NYP3) 0.032
CSAD isoform 3 (UniProt Q9Y600) 0.039
CYP4V2 (UniProt Q6ZWL3) 0.034
CHMP4A (UniProt H0YIN6) 0.287
CSNK2B (UniProt P67870) 0.023
DDR1 isoform 5 (UniProt Q08345) -0.026
DDA1 (UniProt Q9BW61) 0.05
CLCN3 isoform 2 (UniProt P51790) -0.024
DHRS13 (UniProt Q6UX07) -0.001
CSNK2A1 (UniProt P68400) -0.046
CLIP1 isoform 1 (UniProt P30622) -0.01
CRLS1 (UniProt Q9UJA2) 0.036
CLIP1, A0A3B3ITA2 0.068

Compound: c1cn2cc(-c3ccc4cn[nH]c4c3)nc(Nc3ccc(N4CCOCC4)cc3)c2n1 [entospletinib]
Assay: as above
Outline: as §1

log2 fold change, inactive:
CNST (UniProt Q6PJW8) -0.024
DNM2 isoform 4 (UniProt P50570) -0.02
CSRP2 (UniProt Q16527) -0.132
DESI2 (UniProt Q9BSY9) 0.116
COTL1 (UniProt Q14019) 0.023
CLASP2 (UniProt O75122) -0.073
CYP2S1 isoform 2 (UniProt Q96SQ9) 0.055
CSNK1D (UniProt P48730) -0.076
CXCL14 (UniProt O95715) 0.033
CNK3/IPCEF1 isoform 2 (UniProt G9CGD6) 0.008
DMAC2L (UniProt Q99766) 0.022
DDX20 (UniProt Q9UHI6) -0.008
CPLX1 (UniProt O14810) 0.119
CLIP1 isoform 2 (UniProt P30622) -0.151
DDX4 (UniProt Q9NQI0) 0.011
CINP isoform 3 (UniProt Q9BW66) 0.009
DALRD3 (UniProt Q5D0E6) -0.046
CSNK2B (UniProt P67870) 0.241
DDR1 isoform 5 (UniProt Q08345) -0.153
DDA1 (UniProt Q9BW61) 0.054
CLCN3 isoform 2 (UniProt P51790) 0.046
CSNK2A1 (UniProt P68400) 0.213
CLIP1 isoform 1 (UniProt P30622) -0.009

Source: the supplement of paper PMC10849652
